Experiment [1] in a line: qHTS assay for measurement of the activity of small molecule inhibitors on Zika virus induced Caspase-3 activity in human iPSC derived neural progenitor cells (hNPCs) (AID 1224857). Note: nearly all actives have a fitted effect of over 65% in size. The essentials:
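Zika virus (2 FFU/cell) infection of human iPSC-derived NPCs, 6 h, following 1 h compound preincubation. Read-out: Caspase-Glo 3/7 luminescence.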
(In general: Quantitative high-throughput screening tests each substance at several concentrations.)

Experiment [2] can be described thus: qHTS assay for measurement of the activity of small molecule inhibitors on Zika virus induced Caspase-3 activity in human astrocytoma cells (AID 1224859). A digest of the protocol: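 Caspase activation in ZIKV-infected SNB-19 cells (2 FFU/cell, 6 h) measured by Caspase-Glo 3/7 luminescence after 30 min RT; compound pre-incubated 1 h; normalised to uninfected and infected controls.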

A short description of experiment [3]: qHTS assay to identify small molecule inhibitors of chordoma cells - UCH-1 (AID 1259355). Note: nearly all actives have a fitted effect of over 55% in size. Note: potency is the fitted concentration of half-maximal effect; series mostly up to about 46 µM. The essentials: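 A 48hr growth-inhibition format: each drug tested at 15 concentrations together with added auranofin, camptothecin, doxorubicin, rubitecan and topotecan, with cell viability quantified as CellTiter-Glo luminescence.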
Experiment [4] can be described thus: qHTS assay to identify small molecule inhibitors of chordoma cells - UCH-2 (AID 1259356). Note: series mostly up to about 46 µM.
Experiment [5] is described as follows: Identifying Small Molecule Inhibitors of Pancreatic Cancer Stem Cells (A2780, Spheroid) (AID 1259357).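 Note: spheroids pre-formed over 14 days in stem cell medium on hydrogel; compound exposure lasted 48 h before the ATP luminescence read.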 The settings on record: Potency: A2780 spheroid viability. The essentials: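 Spheroids grown 14 days in stem cell media on hydrogel-coated nonadherent plates; 2D lines seeded directly. Compounds added after 4 h attachment, 48 h at 37C, 5% CO2; CellTiter-Glo luminescence normalized to DMSO (no inhibition) and no-cell wells (full inhibition).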

Inconclusive results are not listed. Where a call stands in place of a potency, no number is given. Calls of active or inactive are those of the source. Calls come from the whole dose curve; as a rule, active = well fitted curve in the direction sought with a large enough effect; inconclusive = small, poorly fitted or top-dose-only effect, or another doubt; inactive = no such curve, though single readings can be large; an effect the other way counts as inactive or inconclusive.

Take `Cc1ccc2c(c1)C1CN(C)CCC1N2` (stereo unspecified): the Potency entry in experiment [1], in experiment [3] and in experiment [4] was “inactive” throughout. The molecule was called inactive in experiment [2].
In the case of `CCN(CC)CCOC(=O)C(O)(c1ccccc1)c1ccccc1`, the Potency result in experiment [1], in experiment [3] and in experiment [4] was “inactive” each time. Also, the molecule was classed as inactive in experiment [2].
On to `Oc1cccc2cccnc12`, for which the Potency result in experiment [1], in experiment [3] and in experiment [4] was “inactive” throughout. Further, the outcome in experiment [2] was inactive.
With `CC(=O)[C@H]1CC[C@H]2[C@@H]3CC[C@H]4C[C@H](O)CC[C@]4(C)[C@H]3C(=O)C[C@]12C`, the Potency entry in experiment [1], in experiment [3] and in experiment [4] was “inactive” each time. Further, in experiment [2], the outcome was inactive.
In the case of `OCCOc1ccccc1`, the Potency entry in experiment [1], in experiment [3] and in experiment [4] was “inactive” in each case. Also, in experiment [2], the result was inactive.
Turning to `CC1NCCOC1c1ccccc1` (stereo unspecified), the Potency result in experiment [1], in experiment [3] and in experiment [4] was “inactive” each time. Besides, the result in experiment [2] was inactive.
In the case of `CC(C)=CC1C(C(=O)OCc2cccc(Oc3ccccc3)c2)C1(C)C` (stereo unspecified), the Potency entry in experiment [1], in experiment [3] and in experiment [4] was “inactive” throughout. For the same molecule, the molecule was classed as inactive in experiment [2].
As to `NCC(CC(=O)O)c1ccc(Cl)cc1` (stereo unspecified), the Potency entry in experiment [1], in experiment [3] and in experiment [4] was “inactive” in each case. The result in experiment [2] was inactive.
On to `c1ccc2c(c1)OCC(C1=NCCN1)O2` (stereo unspecified), for which the Potency result in experiment [1] was “inactive”. The result in experiment [2] was inactive. In addition, in experiment [3], the Potency was 31.6 µM (active).
As for `C#CCOC(C(=O)OCCN(C)C)(c1ccccc1)c1ccccc1`, the Potency entry in experiment [1], in experiment [3] and in experiment [4] was “inactive” in each case. Also, the call in experiment [2] was inactive.
`O=C(NC(O)C(Cl)(Cl)Cl)NC(O)C(Cl)(Cl)Cl` (stereo unspecified): the Potency entry in experiment [1], in experiment [3] and in experiment [4] was “inactive” each time. Moreover, the molecule was called inactive in experiment [2].
`Oc1ccc(Cl)cc1Cc1ccccc1`: the Potency entry in experiment [1], in experiment [3] and in experiment [4] was “inactive” in each case. In addition, the call in experiment [2] was inactive.
With `Clc1cccc(N2CCNCC2)c1`, the Potency entry in experiment [1], in experiment [3] and in experiment [4] was “inactive” throughout. Further, in experiment [2], the call was inactive.
As for `Clc1ccc(COC(Cn2ccnc2)c2ccc(Cl)cc2Cl)cc1` (stereo unspecified), the Potency result in experiment [1], in experiment [3] and in experiment [4] was “inactive” in each case. Further, in experiment [2], the molecule was called inactive.
As to `COc1ccc(Cc2nccc3cc(OC)c(OC)cc23)cc1OC`, the Potency entry in experiment [1], in experiment [3] and in experiment [4] was “inactive” each time. The outcome in experiment [2] was inactive.
Regarding `CCC(C(N)=O)N1CCCC1=O` (stereo unspecified), the Potency entry in experiment [1], in experiment [3] and in experiment [4] was “inactive” throughout. The outcome in experiment [2] was inactive.
For `Cc1cccc(C)c1NC1=NCCCS1`, the Potency result in experiment [1], in experiment [3] and in experiment [4] was “inactive” each time. Also, the outcome in experiment [2] was inactive.
Turning to `CC[N+](CC)(CC)CC`, the Potency entry in experiment [1], in experiment [3] and in experiment [4] was “inactive” in each case. In experiment [2], the call was inactive.
Turning to `CCCC1CCCCN1` (stereo unspecified), the Potency result in experiment [1], in experiment [3] and in experiment [4] was “inactive” throughout. In experiment [2], the molecule was called inactive.
Consider `O=[N+]([O-])c1cc([As](=O)(O)O)ccc1O`, for which the Potency result in experiment [1], in experiment [3] and in experiment [4] was “inactive” throughout. In addition, the outcome in experiment [2] was inactive.
As to `C[C@]12C/C(=C/O)C(=O)C[C@@H]1CC[C@@H]1[C@@H]2CC[C@@]2(C)[C@H]1CC[C@]2(C)O`, the Potency result in experiment [1], in experiment [3] and in experiment [4] was “inactive” throughout. Moreover, the call in experiment [2] was inactive.
For `CCC1(C2=NCCN2)Cc2ccccc2O1` (stereo unspecified), the Potency entry in experiment [1], in experiment [3] and in experiment [4] was “inactive” in each case. Also, in experiment [2], the call was inactive.
Turning to `C[C@]12CC[C@H]3[C@@H](CCC4=CC(=O)CC[C@@H]43)[C@@H]1CC[C@@H]2OC(=O)CCc1ccccc1`, the Potency result in experiment [1] was “inactive”. The result in experiment [2] was inactive.
Regarding `Nc1ccncc1`, the Potency result in experiment [1], in experiment [3] and in experiment [4] was “inactive” throughout. In experiment [2], the outcome was inactive.
For `CCN(C(C)=O)c1cccc(-c2ccnc3c(C#N)cnn23)c1`, the Potency entry in experiment [1], in experiment [3] and in experiment [4] was “inactive” in each case. The outcome in experiment [2] was inactive.
`Cc1ccc(-c2nc3ccc(C)cn3c2CC(=O)N(C)C)cc1`: the Potency entry in experiment [1], in experiment [3] and in experiment [4] was “inactive” in each case. Besides, in experiment [2], the call was inactive.
Turning to `CC(=O)[C@H]1CC[C@H]2[C@@H]3CC[C@H]4C[C@](C)(O)CC[C@]4(C)[C@H]3CC[C@]12C`, the Potency result in experiment [1], in experiment [3] and in experiment [4] was “inactive” in each case. Also, the molecule was called inactive in experiment [2].
Take `C[C@]12CCC(=O)C(O)=C1CC[C@@H]1[C@@H]2CC[C@]2(C)C(=O)CC[C@@H]12`: the Potency result in experiment [5] is “inactive”.

For the origin of these results see PubChem BioAssay (NCATS).
